Reference: PubChem BioAssay (Tox21)
Values without a mark were called inactive. Inconclusive results are not listed. Where a call stands in place of a potency, no number is given. Activity calls are given as the source filed them. Unless noted, calls follow the shape of the dose curve; as a rule, active = well fitted curve in the direction sought with a large enough effect in the repeat runs; inconclusive = weak or mixed curves; inactive = no such curve, though single readings can be large; an effect the other way counts as inactive or inconclusive.

What was measured:
[1] = qHTS assay for small molecule agonists of the p53 signaling pathway (AID 651631; calls by dose curve; also: nearly all actives have a fitted effect of over 15% in size)
Summary of the method: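 HCT-116 cells carrying a beta-lactamase reporter under p53 response elements were dosed with compound for 16 h at 37 °C. LiveBLAzer B/G FRET substrate was then added for 2 h at room temperature, and fluorescence intensity was read to detect pathway agonism.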

[2] = qHTS assay for small molecule agonists of the p53 signaling pathway - cell viability (AID 651633; calls by dose curve; also: nearly all actives have a fitted effect of over 30% in size; also: potency is read from the fitted curve at half-maximal effect)
Summary of the method: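 p53RE-bla cells, seeded at 4,000 per well and rested 5 h at 37 C/5% CO2, received compounds in DMSO for 16 h at 37 C. CellTiter-Glo was then added, and luminescence was read after 30 min at room temperature to gauge cytotoxicity.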

[3] = qHTS assay for small molecules that induce genotoxicity in human embryonic kidney cells expressing luciferase-tagged ATAD5 - cell viability (AID 651634; calls by dose curve; also: nearly all actives have a fitted effect of over 25% in size)
Summary of the method: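 Cytotoxicity counterscreen in HEK293T cells bearing an ATAD5-luciferase reporter: live-cell protease activity measured by CellTiter-Fluor fluorescence after 15.5 hr compound exposure.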

[4] = qHTS assay for small molecule disruptors of the mitochondrial membrane potential - cell viability (AID 720634; calls by dose curve;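 also: human HepG2 liver cancer cells; series mostly up to about 83 µM; nearly all actives have a fitted effect of over 20% in size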)
Summary of the method: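 After overnight attachment at 37 C, HepG2 cells received compound or DMSO vehicle for 1 hr. Viability is then taken from ATP-driven luminescence following a 30 min room-temperature CellTiter-Glo step.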

[5] = qHTS assay for small molecule disruptors of the mitochondrial membrane potential (AID 720635); also: potency is read from the fitted curve at half-maximal effect
Summary of the method: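 HepG2 cells (2,000/well) attached overnight at 37C, then took compound for 1 hr at 37C, 5% CO2. Mito-MPS dye was added for 30 min; fluorescence was read at 490/535 nm (monomers) and 540/590 nm (aggregates).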

[6] = qHTS assay to test for compound auto fluorescence at 590 nm (red) in HepG2 cells (AID 720674)
Summary of the method: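 Intrinsic compound fluorescence in the red window (Ex/Em 540/590 nm) is measured in attached HepG2 cells exposed for 1 hr, DMSO vehicle as baseline, benchmarked to Rose Bengal sodium.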

[7] = qHTS assay to test for compound auto fluorescence at 535 nm (green) in HepG2 cells (AID 720675)
[8] = qHTS assay to test for compound auto fluorescence at 460 nm (blue) in HEK293 cells (AID 720678)
Summary of the method: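 Auto fluorescence in the blue band was quantified as triamterene equivalency. HEK293 cells were seeded at 2,000/well, dosed after a 4-5 hr attachment, and kept overnight at 37C before the 405/460 nm reading.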

[9] = qHTS assay to test for compound auto fluorescence at 590 nm (red) in HEK293 cells (AID 720679)
Summary of the method: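 Autofluorescence equivalency to Rose Bengal sodium, 540/590nm, in HEK293 cells exposed overnight to 23 nL compound per well.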

[10] = qHTS assay to test for compound auto fluorescence at 535 nm (green) in HEK293 cells (AID 720680)
[11] = qHTS assay to test for compound auto fluorescence at 460 nm (blue) in HEK293 cell free culture (AID 720681)
Summary of the method: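 Test compounds were pinned into cell-free culture medium (DMEM with 10% FBS) and fluorescence was read directly at Ex/Em 405/460 nm. Signals were expressed as fluorescence equivalents of triamterene, with DMSO vehicle as control.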

[12] = qHTS assay to test for compound auto fluorescence at 535 nm (green) in HEK293 cell free culture (AID 720682)
Summary of the method: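 Green-label autofluorescence (485 nm excitation, 535 nm emission) measured on compound added to cell-free culture medium (DMEM, 10% FBS). Output is expressed relative to fluorescein.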

[13] = qHTS assay to test for compound auto fluorescence at 590 nm (red) in HEK293 cell free culture (AID 720683)
Summary of the method: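 Tox21 10K library compounds were pinned into cell-free DMEM with 10% FBS and fluorescence was read at excitation 540 nm. Activity is expressed as Rose Bengal sodium equivalency.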

[14] = qHTS assay to test for compound auto fluorescence at 590 nm (red) in HepG2 cell free culture (AID 720684)
Summary of the method: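 Measured in medium alone (MEM containing 10% FBS) following pintool addition of compound; emission at 590 nm with 540 nm excitation, referenced to Rose Bengal sodium.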

[15] = qHTS assay to test for compound auto fluorescence at 535 nm (green) in HepG2 cell free culture (AID 720686)
[16] = qHTS assay to test for compound auto fluorescence at 460 nm (blue) in HepG2 cells (AID 720687)
Summary of the method: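 Cells (2,000/well in MEM with 10% FBS) attached overnight at 37 C, then were exposed to compound or DMSO for 1 hr at 37 C, 5% CO2. Fluorescence read at Ex/Em 405/460 nm, expressed as triamterene-equivalent signal.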

[17] = qHTS assay for small molecules that induce genotoxicity in human embryonic kidney cells expressing luciferase-tagged ATAD5 (AID 651632); also: nearly all actives have a fitted effect of over 15% in size; also: potency is read from the fitted curve at half-maximal effect
Summary of the method: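 Increased luciferase signal from ATAD5-tagged reporter cells indicates DNA-damage-driven ATAD5 induction. HEK293T cells are treated for 16 hr at 37C before detection with Amplite.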

[18] = qHTS assay to test for compound auto fluorescence at 460 nm (blue) in HepG2 cell free culture (AID 720685)
Summary of the method: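 Compound (23 nL) or DMSO pinned into cell-free MEM with 10% FBS; blue fluorescence read at 405/460 nm excitation/emission, expressed as auto-fluorescence equivalency to triamterene.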

[19] = biological target: Glucocorticoid receptor (Homo sapiens) (UniProt P04150); assay: qHTS assay to identify small molecule agonists of the glucocorticoid receptor (GR) signaling pathway (AID 720691; active = well fitted activation curve with a large enough effect in the signal ratio in the repeat runs, not every such curve was filed as active; the % refers to the signal ratio)
Summary of the method: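 Agonist mode in a HeLa line carrying a GRE-controlled beta-lactamase reporter. Compounds act for 18 h at 37 C before a 2 h room-temperature FRET substrate step and fluorescence reading.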

[20] = biological target: Glucocorticoid receptor (Homo sapiens) (UniProt P04150); assay: qHTS assay to identify small molecule antagonists of the glucocorticoid receptor (GR) signaling pathway (AID 720692; active = well fitted inhibition curve with a large enough effect in the signal ratio in the repeat runs, not every such curve was filed as active; the % refers to the signal ratio; also: potency is read from the fitted curve at half-maximal effect)
Summary of the method: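 Cells plated, rested 4 h at 37 C/5% CO2; compounds in DMSO pin-transferred; dexamethasone added to 5 nM final; 18 h at 37 C; B/G FRET substrate added, 2 h room temperature; fluorescence measured.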

Chain of Glucocorticoid receptor (Homo sapiens) (P04150 whole entry, looked up): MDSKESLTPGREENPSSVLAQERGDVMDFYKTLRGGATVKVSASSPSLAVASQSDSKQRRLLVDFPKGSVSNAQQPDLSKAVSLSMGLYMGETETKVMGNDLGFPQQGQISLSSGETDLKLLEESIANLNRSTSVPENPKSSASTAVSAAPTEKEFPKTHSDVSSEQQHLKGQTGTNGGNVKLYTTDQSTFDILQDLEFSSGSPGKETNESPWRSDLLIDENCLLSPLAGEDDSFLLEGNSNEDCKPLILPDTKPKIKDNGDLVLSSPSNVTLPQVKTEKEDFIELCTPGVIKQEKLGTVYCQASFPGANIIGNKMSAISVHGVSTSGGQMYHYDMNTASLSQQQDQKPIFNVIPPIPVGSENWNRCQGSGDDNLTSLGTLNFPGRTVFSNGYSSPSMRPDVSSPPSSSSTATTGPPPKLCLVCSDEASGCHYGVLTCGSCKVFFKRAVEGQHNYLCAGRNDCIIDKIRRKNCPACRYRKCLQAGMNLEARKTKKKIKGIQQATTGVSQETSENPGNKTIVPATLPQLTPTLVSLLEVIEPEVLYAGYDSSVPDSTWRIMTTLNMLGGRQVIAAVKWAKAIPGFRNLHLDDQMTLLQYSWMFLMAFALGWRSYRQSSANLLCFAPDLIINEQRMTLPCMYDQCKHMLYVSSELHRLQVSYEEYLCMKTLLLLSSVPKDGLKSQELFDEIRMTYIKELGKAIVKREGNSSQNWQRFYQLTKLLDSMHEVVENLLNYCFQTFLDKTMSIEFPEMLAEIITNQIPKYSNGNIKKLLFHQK

| SMILES | Potency [1] | Potency [2] | Potency [3] | outcome [4] | Potency [5] | outcome [6] | outcome [7] | Potency [8] | outcome [9] | outcome [10] | Potency [11] | outcome [12] | outcome [13] | outcome [14] | outcome [15] | Potency [16] | Potency [17] | Potency [18] | Potency [19] | Potency [20] |
| --- | --- | --- | --- | --- | --- | --- | --- | --- | --- | --- | --- | --- | --- | --- | --- | --- | --- | --- | --- | --- |
| ClC1=C(Cl)C1(Cl)Cl | inactive | inactive | inactive | inactive | inactive | inactive | inactive | inactive | inactive | inactive | inactive | inactive | inactive | inactive | inactive | inactive |  |  |  |  |
| O=[N+]([O-])c1ccc2ncccc2c1 | inactive | inactive | inactive | inactive |  | inactive | inactive | inactive | inactive | inactive | inactive | inactive |  | inactive | inactive | inactive | inactive | inactive | inactive |  |
| CCOC(=O)C(C)O (centres undefined) | inactive | inactive | inactive |  |  | inactive | inactive | inactive | inactive | inactive | inactive | inactive | inactive | inactive | inactive | inactive | inactive | inactive | inactive | inactive |
| C[C@@H]1[C@H](O)[C@@H](C)/C=C/C=C\C=C\C=C\C=C\C=C\C=C\[C@H](O[C@@H]2O[C@H](C)[C@@H](O)[C@H](N)[C@@H]2O)C[C@@H]2O[C@](O)(C[C@@H](O)C[C@@H](O)[C@H](O)CC[C@@H](O)C[C@@H](O)CC(=O)O[C@H]1C)C[C@H](O)[C@H]2C(=O)O (stereo in doubt) | inactive | inactive |  | inactive |  | inactive | inactive | inactive | inactive | inactive | inactive | inactive | inactive | inactive | inactive | inactive | inactive | inactive | inactive | 49 µM (active) |
| Nc1ccc(NC(=O)c2ccc(N)cc2)cc1 | inactive | inactive | inactive | inactive | 1.37 µM (active) | inactive | inactive | inactive | inactive | inactive | inactive | inactive | inactive | inactive | inactive | inactive |  |  |  |  |
| CCc1ccc(C)cc1 | inactive | inactive | inactive | inactive |  | inactive | inactive | inactive | inactive | inactive | inactive |  | inactive | inactive | inactive | inactive | inactive | inactive | inactive | inactive |
| CNS(=O)(=O)c1cc(C(=O)N2CCC(CCN3C4CCC3CC(n3c(C)nc5ccccc53)C4)(c3cccc(F)c3)CC2)c(Cl)cc1F (centres undefined) | inactive | 48.6 µM (active) |  | inactive |  | inactive | inactive | inactive | inactive | inactive | inactive |  | inactive | inactive | inactive | inactive | inactive | inactive |  |  |
| CCN(CC)CCNC(=O)c1cc(Cl)c(N)cc1OC | inactive | inactive | inactive | inactive |  | inactive | inactive | inactive | inactive | inactive | inactive |  | inactive | inactive | inactive | inactive | inactive | inactive |  |  |
| COc1ccc(-n2nc(C(F)F)cc2-c2ccc(S(C)=O)cc2)cc1 (centres undefined) | inactive |  | inactive | inactive | inactive | inactive | inactive | inactive | inactive | inactive | inactive | inactive | inactive | inactive | inactive | inactive | inactive | inactive | inactive | inactive |
| O=C(Oc1ccccc1)c1ccc2ccccc2c1O | inactive | inactive | inactive |  |  | inactive | inactive | inactive | inactive | inactive | inactive | inactive | inactive | inactive | inactive |  | 9.69 µM (active) |  | inactive |  |
| c1ccc2sc(SSc3nc4ccccc4s3)nc2c1 | inactive | inactive | inactive | inactive |  | inactive | inactive | inactive | inactive | inactive | inactive | inactive |  | inactive | inactive | inactive | inactive | inactive | inactive | inactive |
| CC(C)C(=O)OCCOc1ccccc1 | inactive | inactive | inactive | inactive | inactive | inactive | inactive | inactive | inactive | inactive | inactive | inactive | inactive | inactive | inactive |  |  | inactive | inactive | inactive |
| CCSC(=O)N(CC)CC | inactive | inactive | inactive | inactive |  | inactive | inactive | inactive | inactive | inactive | inactive | inactive |  | inactive | inactive |  | inactive | inactive | inactive | inactive |
| O=C(O)CCS | inactive | inactive | inactive |  |  | inactive | inactive | inactive | inactive | inactive | inactive |  | inactive | inactive | inactive | inactive | inactive | inactive |  |  |
| CNc1c2c(nn1C)CCCC2 | inactive | inactive | inactive | inactive |  | inactive | inactive | inactive | inactive | inactive | inactive | inactive | inactive | inactive | inactive | inactive | inactive |  | inactive | inactive |
